# Measurements published in ChEMBL document CHEMBL4513146, “CO-ADD screening of Karazin Kharkiv National University (Ukraine) compounds”.
# Results with a measured potency or affinity are listed apart.
# Tests used:
# Klebsiella pneumoniae = conditions: Concentration 32 ug.mL-1;; ASSAY_TEST Inhibition of Bacterial Growth; detection method Absorption (OD600); MEDIA CAMHB; plate type 384well; NBS; CORNING #3640; time 18 hr
# Candida albicans = conditions: Concentration 32 ug.mL-1; ASSAY_TEST Inhibition of Fungal Growth; detection method Absorption (OD530)
# Cryptococcus neoformans = conditions: Concentration 32 ug.mL-1; ASSAY_TEST Inhibition of Fungal Growth; detection method Resazurin; Absorption (OD600-OD570); plate type 384well; NBS; CORNING #3640
Structure (SMILES),Inhibition (Klebsiella pneumoniae),Inhibition (Candida albicans),Inhibition (Cryptococcus neoformans)
Cc1ccc(-c2ccc3nn(Cc4cccc(Br)c4)c(=O)n3n2)cc1C,14.87%,0.19%,-18.95%
COc1ccc(NC(=O)Cn2nc3c(Sc4cccc(C)c4)nccn3c2=O)cc1Cl,5.17%,12.08%,-20.89%
COc1ccccc1Cn1c(=O)c2sccc2n2c(=O)n(Cc3c(F)cccc3Cl)nc12,8.3%,-2.27%,-30.55%
O=S(=O)(c1ccc2nncn2c1)N(Cc1cccc(F)c1)c1cc(F)cc(F)c1,12.28%,4.13%,-6.89%
COc1ccc(CNC(=O)Cn2nc3c(N4CCN(c5ccccc5)CC4)nccn3c2=O)cc1,14.33%,4.36%,-9.25%
CCc1cccc(C)c1NC(=O)CSc1nnc2ccc(C(=O)Nc3cccc(F)c3)cn12,5.93%,1.09%,-4.75%
Cc1ccc(-c2ccc3nn(Cc4nc(-c5ccc(Cl)cc5)no4)c(=O)n3n2)cc1,0.33%,7.26%,-7.02%
Cc1cccc(NC(=O)CSc2nnc3ccc(C(=O)Nc4cccc(F)c4)cn23)c1,11.26%,1.08%,-17.48%
CC1CCCN(c2nccn3c(=O)n(CC(=O)Nc4ccc(F)cc4F)nc23)C1 (centres undefined),-1.65%,1.98%,-8.2%
Cc1ccc(-c2cc3c4nn(CC(=O)Nc5ccccc5F)c(=O)n4ccn3n2)cc1C,6.53%,-0.75%,-15.58%
Cc1c(Cl)cccc1-n1ccn2c(=O)n(Cc3ccccc3Cl)nc2c1=O,-1.96%,-2.16%,-12.25%
COc1ccc(C(C)NC(=O)CCc2nnc3ccc(-c4ccc(C)cc4)nn23)cc1OC (centres undefined),15.87%,8.51%,-54.1%
Cc1ccc(NC(=O)Cn2nc3c(SC4CCCCC4)nccn3c2=O)c(Br)c1,3.74%,0.73%,-7.42%
O=S(=O)(c1ccc2nncn2c1)N(Cc1cccc(Cl)c1)c1ccccc1,4.69%,-1.59%,-11.03%
Cc1cc2nn(CC(=O)Nc3cc(F)ccc3C)c(=O)n2c(Nc2ccc(F)cc2)n1,8.72%,0.87%,-4.58%
O=c1n(Cc2cccc(C(F)(F)F)c2)nc2c(S(=O)(=O)N3CCCCCC3)cccn12,7.16%,2.16%,-9.24%
O=c1n(Cc2cc(F)cc(F)c2)nc2ccc(-c3ccccc3)nn12,18.79%,0.55%,-16.53%
Cc1ccc(CNC(=O)Cn2nc3c(N4CCN(c5ccccc5C)CC4)nccn3c2=O)cc1,0.81%,26.17%,-8.71%
COc1ccc(NC(=O)Cn2nc3c4cc(-c5ccc(C)c(C)c5)nn4ccn3c2=O)cc1,9.06%,19.37%,-31.22%
Cc1cccc(Cn2nc3n(CCc4ccccc4)c(=O)c4sccc4n3c2=O)c1,3.95%,-1.37%,-11.78%
CCc1nnc2c(SCC(=O)Nc3cc(Cl)ccc3OC)nc3ccccc3n12,11.61%,1.63%,-7.04%
COc1ccc(-c2cc3c4nn(CC(=O)Nc5c(C)cccc5C)c(=O)n4ccn3n2)cc1,9.85%,7.22%,-19.98%
CCc1cccc(NC(=O)CSc2nnc3c(=O)n(-c4cccc(OC)c4)ccn23)c1,7.34%,13.59%,-2.76%
Cc1cccc(N(C)C(=O)Cn2nc3cc(C)nc(Nc4ccc(C)c(F)c4)n3c2=O)c1,20.18%,4.24%,-1.47%
COc1ccc(NC(=O)CSc2nc3ccccc3n3cnnc23)cc1OC,13.64%,4.39%,-35.7%
Cc1ccc(Oc2nccn3c(=O)n(CC(=O)Nc4ccccc4F)nc23)cc1,2.86%,5.88%,-5.76%
Cc1cc2nn(CC(=O)NC3CCCCC3)c(=O)n2c(Nc2ccc(F)c(C)c2)n1,19.39%,3.39%,-7.59%
Cc1ccc(-c2ccc3nn(CC(=O)Nc4ccc(Cl)cc4)c(=O)n3n2)cc1C,17.23%,0.13%,-13.82%
